Bcl-xL primary = inhibitors of human Bcl-xL, primary screen, biochemical, fluorescence polarization, HTS; AID 2129, 2009; Bcl-2-like protein 1 (Homo sapiens), Q07817; inhibition, % at 10.9 µM; GST-Bcl-xL / FITC-Bim BH3 peptide fluorescence polarization; hit rate 0.7% among 320,000;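 active = inhibition above the mean of all tested compounds plus 3 SD, cutoff set per campaign, cut at about 30% in these data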;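 note: 0% = DMSO wells and 100% = unlabeled Bim-BH3 peptide competitor; inhibitors lower millipolarization by displacing the labeled peptide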
Target sequence (Q07817 whole entry, looked up): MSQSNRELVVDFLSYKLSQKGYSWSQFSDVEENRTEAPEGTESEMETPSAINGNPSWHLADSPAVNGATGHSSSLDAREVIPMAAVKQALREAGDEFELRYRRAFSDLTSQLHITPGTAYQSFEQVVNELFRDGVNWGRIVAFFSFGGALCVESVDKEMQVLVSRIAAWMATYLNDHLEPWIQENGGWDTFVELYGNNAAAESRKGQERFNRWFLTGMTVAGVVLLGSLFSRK
Mcl1-Noxa inh = Mcl-1/Noxa binding inhibitors, primary screen, biochemical, TR-FRET, 1536-well. inhibition, % at 21.7 µM. TR-FRET Mcl-1/Noxa peptide binding, 2 h. Induced myeloid leukemia cell differentiation protein Mcl-1 (Homo sapiens), Q07820. AID 1022, 2008. hit rate 1.5% among 220,000;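 active = compounds that cut the protein-peptide binding signal by more than 50% relative to plate controls in a single-dose test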;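 note: His-tagged Mcl-1 with rhodamine Noxa BH3 peptide and terbium anti-His antibody; 0% = Mcl-1 plus Noxa peptide wells and 100% = peptide-only wells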
Target sequence (Q07820 whole entry, looked up): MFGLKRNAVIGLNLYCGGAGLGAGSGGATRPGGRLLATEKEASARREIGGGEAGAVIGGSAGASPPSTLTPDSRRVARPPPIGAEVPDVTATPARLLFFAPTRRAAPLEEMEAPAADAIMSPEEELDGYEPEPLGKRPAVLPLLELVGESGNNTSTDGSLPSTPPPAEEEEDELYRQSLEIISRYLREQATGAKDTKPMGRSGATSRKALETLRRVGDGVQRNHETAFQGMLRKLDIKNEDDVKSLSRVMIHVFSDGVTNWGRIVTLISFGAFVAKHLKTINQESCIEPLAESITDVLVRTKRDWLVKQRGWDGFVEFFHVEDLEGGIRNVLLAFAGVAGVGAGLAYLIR
MCL1-BIM inh = inhibitors of MCL1 binding to BIM-BH3, primary screen, biochemical, fluorescence polarization; Induced myeloid leukemia cell differentiation protein Mcl-1 (Homo sapiens), Q07820; GST-MCL1 / FITC-Bim-BH3 fluorescence polarization; inhibition, % at 10.9 µM; hit rate 0.68% among 320,000;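 active = inhibition above the mean inhibition of all tested compounds plus 3 SD, set per campaign, cut at about 40% in these data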;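 note: 0% = DMSO wells and 100% = unlabeled Bim-BH3 peptide control; higher means more loss of mP so more displacement of Bim peptide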
GLD-1 TGE inh = GLD-1/TGE RNA complex disruptors, primary screen, biochemical, fluorescence polarization | hit rate 0.44% among 320,000 | inhibition, % at 5.96 µM | Female germline-specific tumor suppressor gld-1 (Caenorhabditis elegans), Q17339 | purified GLD-1 + fluorescein TGE RNA;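 active = percent inhibition above a per-plate cutoff, the plate mean of test compounds plus 3 SD, cut at about 30% in these data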;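 note: 0% = DMSO wells with GLD-1 and probe and 100% = wells lacking GLD-1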
Mcl1-Bid inh = Mcl-1/Bid binding inhibitors, primary screen, biochemical, TR-FRET, 1536-well; Induced myeloid leukemia cell differentiation protein Mcl-1 (Homo sapiens), Q07820; TR-FRET Mcl-1/Bid-Dy647 peptide binding; inhibition, % at 21.7 µM; hit rate 0.97% among 220,000;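 active = compounds that cut the binding signal by more than half at the single screening dose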;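 note: His-tagged Mcl-1 with europium anti-His antibody binding Bid BH3 peptide; 0% = Mcl-1 plus peptide wells and 100% = peptide-only wells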
Bim-Mcl-1 = inhibitors of Bim peptide binding to Mcl-1, primary screen, biochemical, bead-based flow cytometry, multiplex. hit rate 0.1% among 190,000. inhibition, % at 10 µM. Bim peptide-Mcl-1 binding. Induced myeloid leukemia cell differentiation protein Mcl-1 (Homo sapiens), Q07820. AID 1009, 2008; in the data active = inhibition above about 40%;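 note: 0% = no compound tracer wells and 100% = peptide blocker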
* = called active by the depositor; · = not tested or not shown. Hits are enriched below; roughly 2.3% of the tested compounds scored in any of these assays.

SMILES	Bcl-xL primary	Mcl1-Noxa inh	MCL1-BIM inh	GLD-1 TGE inh	Mcl1-Bid inh	Bim-Mcl-1
O=c1c2cnn(-c3ccccc3)c2nc(-c2cccs2)n1-c1cccc(Cl)c1	-7	15	-11	2	79*	22
COc1cccc(C(=O)N2CCN(C3CCC(c4ccccc4)CC3)CC2)c1OC (centres undefined)	3	7	1	3	55*	0
COC(C[C@@H]1O[C@H]1C(=O)COCc1ccccc1)OC	-2	·	-2	3	·	·
Cn1c2ccccc2c(=O)c2c(=O)n(Cc3ccco3)c(-c3ccc(C(C)(C)C)cc3)nc21	2	-92	2	0	52*	·
COc1ccc(S(=O)(=O)NCC(=O)N(CC(=O)NCc2ccco2)C2CCCC2)cc1	9	·	6	6	·	·
COc1ccc(Cl)cc1NC(=O)CN(C)C(=O)Cn1cnnn1	·	·	·	-4	·	·
CSC1=NSC2=NC(=O)/C(=C/c3coc4ccc(O)cc4c3=O)C(=N)N12	52*	62*	32	-50	-52	6
O=C(c1ccncc1)N1CCN(C2CCC(c3ccccc3)CC2)CC1 (centres undefined)	0	28	-8	1	-11	·
c1cc2c(cc1NC1CCCCCC1)OCO2	34*	·	47*	2	·	·
O=C(Nc1ccc(-c2nc3cc(Cl)ccc3c(=O)o2)cc1)c1ccco1	0	-20	0	7	72*	-5
CN(C(=O)c1ccc(Cl)cc1)C1=CCCCC1CCC#N (centres undefined)	3	2	2	0	65*	0
CCOC(=O)c1c(C)[nH]c(C(=O)CSc2nc3ccccc3o2)c1C	8	69*	0	0	-7	-1
N#Cc1nc(COc2ccc(Cl)cc2)oc1NCc1ccc2c(c1)OCO2	5	-5	-1	-5	-16	0
Cc1cc(S(=O)(=O)n2[nH]c(=O)c(CCO)c2C)c(Cl)cc1Cl	67*	·	5	11	·	·
O=C(COc1ccc2ccccc2c1)Nc1cccc2c1C(=O)NC2=O	-2	-119	-1	7	60*	-3
Cc1nc2ccsc2c(=O)n1-c1cccc(Cl)c1	3	·	-4	4	·	·
Clc1ccc(OCCn2ccnc2)c(Cl)c1	5	31	3	7	28	-2
N#CC1=C(N)OC2=C(CC/C2=C\c2ccccc2Cl)C1c1ccccc1Cl (centres undefined)	-39	26	-108	-21	-4	-23
Oc1ccc(N=Cc2ccc(O)c(O)c2)cc1	23	67*	28	3	-13	9
O=C(Nc1ccc2[nH]c(=S)sc2c1)Nc1ccccc1F	10	55*	6	4	-147	·
N#CCC(=O)N/N=C\c1ccccc1OC/C=C/c1ccccc1	-1	·	2	-13	·	·
COc1ccc(C(=O)Nc2ccc(NC(C)=O)cc2)cc1S(=O)(=O)N1CCCC1	4	·	-4	7	·	·
O=c1nc2c(O)cccn2c2c1c(=O)[nH]c1ccccc12	·	61*	·	·	-83	21
CCC(C)(CN(C)C)OC(=O)c1ccccc1 (centres undefined)	3	·	0	1	·	·
CC1=C(C(=O)Nc2ccccc2C(=O)NC2CCCCC2)SCCO1	3	·	0	1	·	·
SMILES	Bcl-xL primary	Mcl1-Noxa inh	MCL1-BIM inh	GLD-1 TGE inh	Mcl1-Bid inh	Bim-Mcl-1
COc1ccccc1-c1cc(C(F)(F)F)n2ncc(C(=O)N3CCc4ccccc4C3)c2n1	0	·	-3	3	·	·
N=c1c(C(=O)NCc2ccco2)cc2c(=O)n3ccccc3nc2n1Cc1ccc(Cl)cc1	22	·	34	4	·	8
COc1ccccc1C1C2CCCCC2(O)CCN1CC(=O)Nc1ccccc1 (centres undefined)	2	9	7	-3	-12	-2
Cc1cccn2c(=O)c(/C=N/O)c(Nc3ccccc3F)nc12	-7	-29	-10	-11	54*	·
CCOc1ccccc1-c1c2cc(O)c(=O)cc-2oc2cc(O)c(O)cc12	·	59*	·	·	-25	1
COc1cc(/C=C2/SC(=O)NC2=O)ccc1Oc1ccc([N+](=O)[O-])cc1[N+](=O)[O-]	2	90*	10	2	-107	·
C=CCN1C=C2C(=O)C(C)(OC(=O)CC)C(=O)C=C2C=C1CCCC (centres undefined)	29	15	29	42*	-85	·
Cc1csc(NC(=O)c2ccncc2)n1	3	64*	13	-3	8	·
CCN1C(=O)N(C(C)=O)C2C1N(C(C)=O)C(=O)N2C(C)=O (centres undefined)	4	-1	-1	0	53*	-1
Cc1ccc(S(=O)(=O)NCCn2nc(C)cc2C)cc1	4	·	2	1	·	·
CC1(C)CC(=O)C(C(c2ccc(F)cc2)C2C(=O)CC(C)(C)CC2=O)C(=O)C1	-2	16	1	6	-32	3
O=S(=O)(Nc1ccc(N=Nc2ccccc2)cc1)c1ccccc1	4	-11	4	-1	12	-3
Cc1ccc(S(=O)(=O)NN2C(=O)/C(=C/c3cccn3C)SC2=S)cc1	-48	54*	-78	-87	-20	6
Cc1ccc(C)c(NC(=O)C2CCCN(c3cnccn3)C2)c1 (centres undefined)	6	·	5	-1	·	·
Cc1ccc(S(=O)(=O)NCc2ccc(C(=O)NC3CCC(O)CC3)cc2)cc1C (centres undefined)	2	·	5	1	·	·
Cc1ccccc1C(=O)N1CCN(c2ccc(NC(=O)c3ccc([N+](=O)[O-])o3)cc2)CC1	3	·	5	2	·	·
CC(C)C(NC(=O)c1ccc(F)cc1)C(=O)N1CCN(C(=O)c2ccco2)CC1 (centres undefined)	6	·	2	3	·	·
CCN(CC)S(=O)(=O)c1cccc(-c2n[nH]c(=S)n2C)c1	-15	33	-12	-5	-15	0
O=c1c(/C=N/Nc2ccccc2)c(Sc2nnnn2-c2ccccc2)nc2ccccn12	·	33	·	·	-18	-5
CC1=Nc2cccc3cccc(c23)N1C	1	61*	2	5	-38	-3
CCOC(=O)c1c(NC(=O)Cc2ccccc2)sc2c1CCN(C)C2	-2	·	-7	-5	·	·
O=C(c1cc(S(=O)(=O)N2CCN(c3ccccc3)CC2)ccc1Cl)N1CCCCCCC1	-2	·	-3	0	·	·
CCOc1ccc(C(=O)Nc2nnn(CC)n2)cc1	1	-8	-3	8	-49	62*
O=C(O)C(O)c1ccco1 (centres undefined)	·	67*	·	·	-25	-2

High-throughput results (PubChem BioAssay)
